Out of some 320,000 compounds screened, about 2,100 (0.66%) were called active. Inconclusive results (about 53%) are left out. Calls come from the whole dose curve; as a rule, active = well fitted inhibition curve with a large enough effect in the signal ratio, with a control signal flat (not every such curve was filed as active); inconclusive = small, poorly fitted or top-dose-only effect, or effect the other way, or a change in a side signal; inactive = flat fitted curve, though single readings scatter; the % refers to the signal ratio. What follows is part of a selection rich in actives, with near analogues and random picks from the rest.
Assay: qHTS Assay for Lipid Storage Modulators in Drosophila S3 Cells;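 for cell number change: cells counted by Cell Tracker Red CMTPX staining in the red channel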; for lipid storage change, negative = inhibition: % is set by controls: 0 for no effect and ±100 for the full control effect
Settings: BODIPY lipid droplet fluorescence, 18-24 h, cells fed with added oleic acid; cell number change: measured here: cell count max response; series mostly up to 46.1 µM; lipid storage change, negative = inhibition: at the top concentration
Method in brief: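 Laser-scanning cytometry quantifies lipid droplet accumulation (500–530 nm total intensity; droplet/cell object ratio) in oleic acid-fed (400 uM added) Drosophila S3 cells treated with a concentration series. 20 uM Triacsin C defined 100% inhibition.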
Potency is the fitted concentration of half-maximal effect.

| Structure (SMILES) | lipid storage change, negative = inhibition | Potency | cell number change | outcome |
| --- | --- | --- | --- | --- |
| O=c1nc(/C=C/c2ccccc2C(F)(F)F)cc(C(F)(F)F)[nH]1 |  | 0.517 µM (active) | -22.9% |  |
| Cc1ccccc1N1C(=O)C(Oc2ccc(Cl)cc2)C1CNCCCOC(C)C (centres undefined) |  | 23.1 µM (active) | -13.5% |  |
| COc1ccc2nc(N3CCN(C(=O)c4ccc([N+](=O)[O-])o4)CC3)sc2c1 |  | 4.61 µM (active) |  |  |
| COc1ccc(CNC(C)C23CC4CC(CC(C4)C2)C3)c(OC)c1OC (centres undefined) | -4.64% (inactive) |  | 0.296% |  |
| CCN(CC)S(=O)(=O)c1cccc(-c2nnc(SCC(=O)c3cc(C)n(C4CC4)c3C)o2)c1 |  |  | 13.6% | inactive |
| Cc1ccc(Cc2nc(-c3cccnc3)no2)cc1 | 1.98% (inactive) |  | -9.21% |  |
| COc1ccc(/C=C/c2c([N+](=O)[O-])c(=O)n(C)c(=O)n2C)cc1 | 1.15% (inactive) |  | -2.6% |  |
| O=[N+]([O-])c1ccc(-c2csc(Nc3ccccc3)[n+]2Cc2ccccc2)cc1 |  | 13 µM (active) | -27.2% |  |
| Cc1ccc(CC(=O)N2CCN(c3ccc([N+](=O)[O-])cc3)CC2)cc1 |  | 7.31 µM (active) | 10.2% |  |
| COc1cc(/C=C/C(=O)NC(C)C2CC3CCC2C3)cc(OC)c1OC (centres undefined) |  | 2.91 µM (active) | 13.5% |  |
| CCc1ccc(Nc2cnn(C34CC5CC(CC(CC(=O)O)(C5)C3)C4)c(=O)c2Cl)cc1 | 7.65% (inactive) |  | 8.4% |  |
| O=C(NNC1CC(=O)N(c2ccc(Cl)cc2)C1=O)c1ccccn1 (centres undefined) | -2.98% (inactive) |  | 6.05% |  |
| CN(C)CCCNC(=O)C(=O)NCC1OCCN1S(=O)(=O)c1cccs1 (centres undefined) | -20.9% (inactive) |  | 1.62% |  |
| Cc1cccc(-c2ccc3ncnc(N(C)Cc4ccco4)c3c2)c1 | 17% (inactive) |  | -20.6% |  |
| Clc1ccc(-c2nnc(Sc3nc4ccccc4o3)c3ccccc23)cc1 | 4.25% (inactive) |  | -12.5% |  |
| Cc1cc(=O)oc(C)c1C(=O)N1CCN(c2ccc(F)cc2)CC1 |  | 23.1 µM (active) | -3.9% |  |
| Cc1ccccc1C(=O)Nc1nnc(SCC(=O)NCc2ccco2)s1 |  |  | -7.23% | inactive |
| CCC(=O)NC1(Cc2ccc(O)cc2)CCCCC1 | -26.5% (inactive) |  | -37.5% |  |
| Cc1ccccc1NC(=O)c1onc2c1CCCC2 |  | 25.9 µM (active) |  |  |
| Cc1c(NC(=O)CSCc2c(F)cccc2Cl)c(=O)n(-c2ccccc2)n1C | 5.12% (inactive) |  | 19% |  |
| COCCN1Cc2cccc(C(=O)NC(C)CCc3ccco3)c2C1=O (centres undefined) |  |  | 4.03% | inactive |
| CN1CCC(N(C)C(=S)NC(=O)C23CC4CC(CC(C4)C2)C3)CC1 | -6.23% (inactive) |  | -1.68% |  |
| O=S(=O)(c1ccc(Oc2ccccc2)cc1)N1CCOCC1 | 4.76% (inactive) |  |  |  |
| COc1ccc(C(=O)N2CCCCC2)cc1S(=O)(=O)Nc1cccc(C(=O)O)c1 | -7.55% (inactive) |  | 0.28% |  |

| Structure (SMILES) | lipid storage change, negative = inhibition | Potency | cell number change | outcome |
| --- | --- | --- | --- | --- |
| CC(C)c1nnc(NC(=O)COc2ccccc2[N+](=O)[O-])s1 | 9.93% (inactive) |  | 0.142% |  |
| O=C(Nc1cccc(F)c1)c1ccccc1 | -7.05% (inactive) |  | -17.1% |  |
| O=C(c1ccc(NC(=O)C2(c3ccccc3)CCOCC2)cc1)N1CCOCC1 |  | 23.1 µM (active) | -1.58% |  |
| COc1ccc(S(=O)(=O)NC2CCCC2)cc1NC(C)=O | -1.83% (inactive) |  | 17.4% |  |
| CCOC(=O)c1cc(-c2ccccc2)nn1Cc1cc(C)no1 | -32.4% (inactive) |  | -24% |  |
| COc1ccc2c(c1)c(/C=C/c1cc[n+](C)cc1)cn2C | -25.3% (inactive) |  |  |  |
| COc1cccc(C(=O)Nc2nc3ccccc3[nH]2)c1 | -0.695% (inactive) |  | 17.8% |  |
| CCOc1ccccc1C(=O)n1nc2nc(C)cc(C)c2c1N |  |  | 6.26% | inactive |
| O=C(Nc1cc2c(cc1Br)OCCO2)c1cccnc1 | 29.5% (inactive) |  | -16.4% |  |
| CS(=O)(=O)c1cccc(C(=O)Nc2cccc(-c3nc4ccccc4[nH]3)c2)c1 |  | 7.31 µM (active) | -15% |  |
| Cn1cnnc1SCC(=O)Nc1ccc(F)cc1F | 16% (inactive) |  | -0.713% |  |
| O=C(NCCNc1nccc(C(F)(F)F)n1)c1cccc(C(F)(F)F)c1 | 0.997% (inactive) |  | 8.97% |  |
| O=C1/C(=N\S(=O)(=O)c2cccs2)C([n+]2cccc(Cc3ccccc3)c2)=C([O-])c2ccccc21 |  | 20.6 µM (active) | -9.11% |  |
| CCCNc1ncnc2nc[nH]c12 | 12.9% (inactive) |  | 19.1% |  |
| Cc1noc(C)c1CSc1nnc(-c2ccccc2)o1 | 13.2% (inactive) |  | 4.76% |  |
| O=C(CCN1CCCCCC1)Nc1ccc(F)cc1 | -0.0849% (inactive) |  | -3.75% |  |
| COc1cccc(NC(=O)CN(C)C(=O)C(C)Sc2ccccc2)c1 (centres undefined) | 4.76% [at 0.0737 µM] (inactive) |  |  |  |
| O=C(COC(=O)c1ccccn1)Nc1ccccc1Cl | -3.35% (inactive) |  | -8.3% |  |
| Cc1ccc(NC(=O)COC(=O)C2CCC(=O)N2)c(S(=O)(=O)N2CCOCC2)c1 (centres undefined) |  | 3.66 µM (active) | 2.3% |  |
| COC(=O)/C=C/C(=O)Nc1cccnc1 | 6.84% (inactive) |  | -5.59% |  |
| O=C(COc1ccc(/C=N/NC(=O)c2ccccc2O)cc1)Nc1ccccc1 | 9.4% [at 9.22 µM] (inactive) |  | -17.8% |  |
| Cc1c(C(=O)O)sc2nc(/C=C/c3cccc(O)c3)[nH]c(=O)c12 | 0.183% (inactive) |  | 5.19% |  |
| O=C(NCCCN1CCOCC1)C(=O)NCCc1ccccc1 | 0.98% (inactive) |  | -0.52% |  |
